The nature of test [1]: antimalarial activity against Dd2 strain (AID 2302;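 active means growth inhibition above 50% at the single 2 µM test dose, taken to imply half-maximal potency below 2 µM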;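 further: 0% = DMSO untreated growth and 100% = chloroquine plus artemisinin killed control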). Conditions: P. falciparum Dd2 in RBCs, LDH growth readout, 72 h; at 2 µM; active compounds read high.
Test [2] in a line: HepG2 cytotoxicity, primary screen, cytotoxicity control for P. falciparum antimalarial project, cell-based, ATP luminescence (AID 2303;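 active means inhibition above 50%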;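 further: 0% = DMSO wells and 100% = digitonin-killed cells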). Conditions: HepG2 viability, 24-48 h, at 10 µM, active compounds read high.
In test [3] the target is L-lactate dehydrogenase (Plasmodium falciparum (isolate CDC / Honduras)) (UniProt Q27743). In words: PfLDH activity inhibition – cell lysate, 3D7 strain, counter-screen for P. falciparum growth inhibition project (AID 2304).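 Further: 0% = vehicle and 100% = reference inhibitor.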 Conditions: P. falciparum 3D7 crude extract, LDH APAD/NBT absorbance; at 2 µM; active compounds read high. On the technique in general: A counterscreen serves to expose hits that act by an unwanted route or on another target.
Sequence of L-lactate dehydrogenase (Plasmodium falciparum (isolate CDC / Honduras)) (Q27743 whole entry, looked up): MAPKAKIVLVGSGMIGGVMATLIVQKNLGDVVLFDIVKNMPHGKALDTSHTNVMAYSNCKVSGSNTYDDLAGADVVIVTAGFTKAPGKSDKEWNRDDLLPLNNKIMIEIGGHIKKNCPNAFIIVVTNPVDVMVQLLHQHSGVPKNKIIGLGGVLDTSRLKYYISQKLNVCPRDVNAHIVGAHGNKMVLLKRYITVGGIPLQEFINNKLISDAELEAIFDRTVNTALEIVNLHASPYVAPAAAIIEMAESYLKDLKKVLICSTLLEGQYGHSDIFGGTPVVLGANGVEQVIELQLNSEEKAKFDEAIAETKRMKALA

Test [4] is described as follows: inhibition of 3D7 malaria parasite growth – strain 3D7 (AID 2306).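 Further: 0% = DMSO wells and 100% = chloroquine plus artemisinin control wells.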 Conditions: P. falciparum 3D7 erythrocytic growth, LDH absorbance, 72 h; at 2 µM; active compounds read high.
For test [5], the target named is Calcium-dependent protein kinase 1 (Plasmodium falciparum (isolate 3D7)) (UniProt P62344). In words: PfCDPK1 kinase inhibitors, biochemical, TCAMS library (AID 1159585; cut-off not given, nearly all actives have IC50 up to about 0.98 µM;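 further: inhibitors leave more ATP so luminescence rises with inhibition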). Conditions: recombinant PfCDPK1, Kinase-Glo ATP depletion luminescence. (In Kinase-Glo more light means more ATP remaining.)
Sequence of Calcium-dependent protein kinase 1 (Plasmodium falciparum (isolate 3D7)) (P62344 whole entry, looked up): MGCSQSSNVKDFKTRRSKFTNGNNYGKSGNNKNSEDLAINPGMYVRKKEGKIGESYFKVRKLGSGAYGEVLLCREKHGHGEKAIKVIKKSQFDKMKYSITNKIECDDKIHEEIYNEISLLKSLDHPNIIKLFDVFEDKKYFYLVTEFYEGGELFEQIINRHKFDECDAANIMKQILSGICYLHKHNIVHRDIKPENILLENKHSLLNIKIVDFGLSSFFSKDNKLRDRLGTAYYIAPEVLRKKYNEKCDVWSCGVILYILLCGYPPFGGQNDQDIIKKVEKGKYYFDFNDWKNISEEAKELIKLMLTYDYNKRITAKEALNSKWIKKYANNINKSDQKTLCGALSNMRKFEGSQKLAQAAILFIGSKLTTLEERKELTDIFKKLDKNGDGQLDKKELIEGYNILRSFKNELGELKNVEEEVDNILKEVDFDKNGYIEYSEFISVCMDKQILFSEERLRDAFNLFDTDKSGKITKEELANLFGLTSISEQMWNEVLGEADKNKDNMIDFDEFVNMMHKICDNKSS
Test [6] addresses Plasmodium falciparum protein kinase 6 (PK6, PF3D7_1337100) (UniProt Q8IDW1). In words: PfPK6 kinase inhibitors, biochemical, TCAMS library (AID 1159586). Conditions: recombinant PfPK6, Kinase-Glo ATP depletion luminescence.
Test [7] concerns the target Protein kinase 7 (PK7), Plasmodium falciparum 3D7 (PF3D7_0213400) (UniProt Q7YTF7). In words: inhibition of Plasmodium PK7 catalytic activity – biochemical, TCAMS antimalarial set, Kinase-Glo luminescence (AID 1159587). Conditions: recombinant PfPK7, Kinase-Glo ATP depletion luminescence.
In test [8] the target is Calcium-dependent protein kinase 4 (Plasmodium falciparum (isolate 3D7)) (UniProt Q8IBS5). In words: PfCDPK4 kinase inhibitors, biochemical, TCAMS library (AID 1159588; cut-off not given, nearly all actives have IC50 up to about 0.91 µM). Conditions: recombinant PfCDPK4, Kinase-Glo ATP depletion luminescence.
Sequence of Calcium-dependent protein kinase 4 (Plasmodium falciparum (isolate 3D7)) (Q8IBS5 whole entry, looked up): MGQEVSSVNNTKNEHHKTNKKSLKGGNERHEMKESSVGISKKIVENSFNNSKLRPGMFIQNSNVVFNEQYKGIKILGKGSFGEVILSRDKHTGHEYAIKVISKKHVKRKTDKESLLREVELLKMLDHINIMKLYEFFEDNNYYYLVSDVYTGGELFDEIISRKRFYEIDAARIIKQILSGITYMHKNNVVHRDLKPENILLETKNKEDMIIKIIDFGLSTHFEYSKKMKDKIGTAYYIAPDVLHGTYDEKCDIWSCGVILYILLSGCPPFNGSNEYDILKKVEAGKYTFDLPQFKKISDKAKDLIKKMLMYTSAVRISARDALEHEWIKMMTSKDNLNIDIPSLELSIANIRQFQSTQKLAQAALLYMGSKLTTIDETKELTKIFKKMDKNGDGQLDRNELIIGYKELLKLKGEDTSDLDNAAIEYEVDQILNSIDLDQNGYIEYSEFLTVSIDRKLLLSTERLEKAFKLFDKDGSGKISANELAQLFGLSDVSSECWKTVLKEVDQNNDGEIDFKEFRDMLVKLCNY

Experimental findings from PubChem BioAssay are described below.

A number with no mark means an inactive call. For some assays here: Results with a measured potency or affinity are listed apart. Activity calls are given as the source filed them. Unless noted, how the calls were made is not given here.

Sequence of Plasmodium falciparum protein kinase 6 (PK6, PF3D7_1337100) (Q8IDW1 1-305): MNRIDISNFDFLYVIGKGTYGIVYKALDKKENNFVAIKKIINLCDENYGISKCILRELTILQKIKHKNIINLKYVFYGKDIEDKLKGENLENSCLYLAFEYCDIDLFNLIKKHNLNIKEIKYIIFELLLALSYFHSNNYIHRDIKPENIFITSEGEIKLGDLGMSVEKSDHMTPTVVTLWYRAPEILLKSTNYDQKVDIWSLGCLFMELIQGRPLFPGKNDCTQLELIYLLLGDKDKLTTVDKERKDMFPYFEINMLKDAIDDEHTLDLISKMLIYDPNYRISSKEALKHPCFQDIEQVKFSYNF
Sequence of Protein kinase 7 (PK7), Plasmodium falciparum 3D7 (PF3D7_0213400) (Q7YTF7 1-343): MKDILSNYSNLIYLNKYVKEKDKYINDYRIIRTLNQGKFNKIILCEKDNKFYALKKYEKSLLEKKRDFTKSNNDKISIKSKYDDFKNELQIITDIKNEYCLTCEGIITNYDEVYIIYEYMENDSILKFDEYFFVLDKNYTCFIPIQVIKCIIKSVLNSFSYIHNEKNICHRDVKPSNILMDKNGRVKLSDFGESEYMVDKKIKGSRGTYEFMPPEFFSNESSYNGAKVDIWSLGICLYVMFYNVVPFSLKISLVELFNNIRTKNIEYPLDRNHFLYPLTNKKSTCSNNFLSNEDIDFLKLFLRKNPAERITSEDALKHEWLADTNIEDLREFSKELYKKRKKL

On to `O=C(c1ccccc1F)N(Cc1ccc(Cl)cc1)c1ccccn1`, for which the values for the growth inhibition in test [1] and in test [4] were 58% (active) and 84% (active), respectively. The inhibition (commonly the relative decrease from the control value, in per cent) in test [2] was -3%; in test [3], 1%. For the same molecule, the outcome in test [5], in test [6], in test [7] and in test [8] was inactive.

With `CNCc1ccc(-c2cccc(CNCc3ccc(-c4ccccc4)cc3)c2)c(C(=O)OC)c1`, the results for the growth inhibition in test [1] and in test [4] were 19% and 92% (active), respectively. For the same molecule, the inhibition in test [2] was 25%; in test [3], 3%. The outcome in test [5], in test [6], in test [7] and in test [8] was inactive.

`Cc1[nH]c(C)c(-c2ccc(-c3cccc(OC(F)(F)F)c3)nc2)c(=O)c1Cl`: the growth inhibition in test [1] was 97% (active); in test [4], 98% (active). Besides, the inhibition in test [2] was 30%; in test [3] it was -2%. The result in test [5], in test [6], in test [7] and in test [8] was inactive.

On to `COc1ccc2nccc([C@@H](O)CN3CCC(NC(=O)c4ccc(-c5ccccc5)s4)CC3)c2c1`, for which the figures for the growth inhibition in test [1] and in test [4] were 81% (active) and 100% (active), respectively. Besides, the inhibition in test [2] is 10%; in test [3], -6%. The outcome in test [5], in test [6], in test [7] and in test [8] was inactive.

On to `C(=N\Nc1nccc2sc(-c3cccnc3)cc12)/c1ccncc1`, for which the growth inhibition was 94% (active) in test [1] and 101% (active) in test [4]. For the same molecule, the values for the inhibition in test [2] and in test [3] were 65% (active) and 7%, respectively. The outcome in test [5], in test [6], in test [7] and in test [8] was inactive.

For the molecule `CCc1ccccc1N1CCN(CCCC(=O)c2ccc(NC(=O)c3cc(Cl)cc(Cl)c3)cc2)CC1`, the growth inhibition in test [1] was 46%; in test [4] it was 99% (active). Moreover, the inhibition is 16% in test [2] and 1% in test [3]. In addition, the outcome in test [5], in test [6], in test [7] and in test [8] was inactive.

As to `CCc1cc2c3c(N)nc(N)nc3ccc2n1CC`, the growth inhibition in test [1] was -2%; in test [4], 93% (active). Also, the inhibition in test [2] was 62% (active); in test [3], -1%. The outcome in test [5], in test [6], in test [7] and in test [8] was inactive.

Turning to `CN1CCC(N2CCN(Cc3ccc(-c4cccc(-c5nc6ccccc6[nH]5)c4)cc3)CC2)CC1`, the growth inhibition was 100% (active) in test [1] and 99% (active) in test [4]. For the same molecule, the inhibition was 48% in test [2] and -1% in test [3]. For the same molecule, the outcome in test [5], in test [6], in test [7] and in test [8] was inactive.

For the molecule `O=C(/C=C/c1ccc(Cl)c(Cl)c1)NCCCCCN1CCC(NC(=O)Nc2ccc(F)c(Cl)c2)CC1`, the values for the growth inhibition in test [1] and in test [4] were 11% and 100% (active), respectively. In addition, the inhibition in test [2] was 98% (active); in test [3], 5%. Also, the outcome in test [5], in test [6], in test [7] and in test [8] was inactive.

For the molecule `O=C(c1ccc([N+](=O)[O-])o1)N1CCC(Cc2ccc(C(F)(F)F)cc2)CC1`, the growth inhibition is 99% (active) in test [1] and 101% (active) in test [4]. Besides, the inhibition is 38% in test [2] and -2% in test [3]. In addition, the outcome in test [5], in test [6], in test [7] and in test [8] was inactive.

Take `Fc1cccc(COc2ccc(Nc3ncnc4ccc(-c5nnc(C(F)(F)F)o5)cc34)cc2Cl)c1`: the growth inhibition is 77% (active) in test [1] and 101% (active) in test [4]. The results for the inhibition in test [2] and in test [3] were 14% and 5%, respectively. Besides, the outcome in test [5], in test [6], in test [7] and in test [8] was inactive.

In the case of `O=C(Nc1cccc(-c2ccc(-c3nc4ccc(C(F)(F)F)cc4[nH]3)cc2)c1)c1ccoc1`, the growth inhibition in test [1] was 42%; in test [4], 98% (active). Further, the inhibition in test [2] is 76% (active); in test [3], -4%. In addition, the result in test [5], in test [6], in test [7] and in test [8] was inactive.

`Cc1cc2ncn(-c3nccc(NCc4cccnc4)n3)c2cc1C`: the growth inhibition is 98% (active) in test [1] and 99% (active) in test [4]. The figures for the inhibition in test [2] and in test [3] were -2% and -4%, respectively. Besides, the outcome in test [5], in test [6], in test [7] and in test [8] was inactive.

On to `CCNc1cc(C(=O)N[C@@H](Cc2ccccc2)[C@H](O)CNC(C)(C)Cc2cccc(Cl)c2)cc(N2CCCCS2(=O)=O)c1`, for which the growth inhibition in test [1] is 74% (active); in test [4], 97% (active). Also, the inhibition in test [2] was 17%; in test [3] it was 3%. Moreover, the result in test [5], in test [6], in test [7] and in test [8] was inactive.

`CC1CN(c2ccc(NC(=O)c3cccs3)cc2)CCN1Cc1cccc(F)c1` (configuration not stated): the growth inhibition in test [1] and in test [4] was 96% (active) throughout. The inhibition in test [2] is 5%; in test [3] it was 0%. For the same molecule, the result in test [5], in test [6], in test [7] and in test [8] was inactive.

In the case of `NCc1ccc(CNCc2cccc(-c3ccc(-c4nc5ccc(C(F)(F)F)cc5[nH]4)cc3)c2)cc1`, the growth inhibition was 90% (active) in test [1] and 98% (active) in test [4]. Besides, the inhibition was 13% in test [2] and -7% in test [3]. For the same molecule, the result in test [5], in test [6], in test [7] and in test [8] was inactive.

Consider `O=C(/C=C/c1cccc(Cl)c1)N1CCC(C(O)CN2CCC3(CC2)CN(C(=O)/C=C/c2cccc(Cl)c2)c2ccccc23)CC1` (configuration not stated), for which the results for the growth inhibition in test [1] and in test [4] were 38% and 91% (active), respectively. Besides, the inhibition was 34% in test [2] and 0% in test [3]. Besides, the result in test [5], in test [6], in test [7] and in test [8] was inactive.

On to `O=C(NCc1cccc(F)c1)c1ccc(O)c(-c2cc(Cl)cc(Cl)c2)c1`, for which the growth inhibition in test [1] and in test [4] was 99% (active) throughout. Moreover, the inhibition in test [2] is 0%; in test [3] it was 1%. Further, the outcome in test [5], in test [6], in test [7] and in test [8] was inactive.

Regarding `Cc1cc(N[C@@H](Cc2ccccc2)C(=O)NCc2cccc(F)c2)nc(NCCc2ccccc2)n1`, the figures for the growth inhibition in test [1] and in test [4] were 73% (active) and 101% (active), respectively. The inhibition is 7% in test [2] and 0% in test [3]. Moreover, the outcome in test [5], in test [6], in test [7] and in test [8] was inactive.
